This passage reports proliferation results from the supplement of paper PMC12045047.

Counter-ions that a name gives are not always drawn. A number with no mark means an inactive call.

The experiment has as its system primary human airway basal cells (HBEC, luciferase-transduced). Kind of experiment: proliferation (luciferase bioluminescence) Z score relative to plate mean; higher = more proliferation / more cells, active = 1.96 or more. As to conditions: donor: 1, library: ENZO Libraries, 4 days. The method, then: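 Primary human bronchial epithelial (airway basal) cells from two donors, lentivirally transduced with pHIV-Luc-ZsGreen, were seeded at 2000 cells/well in 384-well plates in FAD medium with ENZO or Prestwick library compounds and cultured for 4 days. Luciferin was then added and bioluminescence was read as a measure of cell number. Relative light units were converted to Z scores against the plate, and the mean of triplicate wells is reported.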

For `N#C/C(=C\c1ccc(O)c(O)c1)C(=O)NCc1ccccc1`, the proliferation was 0.366 (0.5 µM) and -0.179 (5 µM).

Take `CCCC[C@@H](C=O)NC(=O)OC(C)(C)C`: the proliferation by setting is: (0.5 µM) 0.474; (5 µM) -0.0416.

Consider `CO[C@H]1C[C@@H]2CC[C@@H](C)[C@@](O)(O2)C(=O)C(=O)N2CCCC[C@H]2C(=O)O[C@H]([C@H](C)C[C@@H]2CC[C@@H](O)[C@H](OC)C2)CC(=O)[C@H](C)/C=C(\C)[C@@H](O)[C@@H](OC)C(=O)[C@H](C)C[C@H](C)/C=C/C=C/C=C/1C` [Rapamycin], for which the proliferation (0.5 µM) was -3.38 and the proliferation (5 µM) is -1.63.

As for `O=C1CCc2c(ccc3ccccc23)O1` [Splitomicin], the proliferation is -0.477 (0.5 µM) and -0.269 (5 µM).

With `O=C(O)c1cc(NCc2cc(O)ccc2O)ccc1O` [2-Hydroxy-5-(25-dihydroxybenzylamino)benzoic acid], the proliferation was -0.149 (0.5 µM) and -0.503 (5 µM).

For `CCCCC[C@H](CC(=O)NO)C(=O)N[C@H](C(=O)N1CCC[C@H]1CO)C(C)C` [Actinonin], the proliferation runs as follows: (0.5 µM) -0.508; (5 µM) -0.446.

As to `Cn1cnc2c(NCc3ccccc3)nc(NCCO)nc21` [Olomoucine], the proliferation by setting is: (0.5 µM) 0.166; (5 µM) -0.244.

For the compound `C[C@]1(Cn2ccnn2)[C@H](C(=O)O)N2C(=O)C[C@H]2S1(=O)=O` [Tazobactam], the proliferation is 0.216 (0.5 µM) and 0.201 (5 µM).

In the case of `CC(C)C(=O)SCCCCCCC(=O)Nc1nc(-c2ccccc2)cs1`, the proliferation by setting is: (0.5 µM) 0.111; (5 µM) 0.205.

As to `Oc1ccc(/C=C/c2cc(O)cc(O)c2)cc1` [Resveratrol], the proliferation is, setting by setting: (0.5 µM) 1.08; (5 µM) 3.39 (active).

On to `CN(C)c1ccc(/C=C2/C(=O)Nc3ccccc32)cc1`, for which the proliferation by setting is: (0.5 µM) -0.0148; (5 µM) 1.43.

Turning to `CC(C(=O)Nc1cccc(/N=C/c2c(O)ccc3ccccc23)c1)c1ccccc1` (stereo unspecified) [Salermide], the proliferation reads like this: (0.5 µM) -0.719; (5 µM) -0.645.

As to `CCN1C(=O)C=CC1=O` [N-Ethylmaleimide], the proliferation (0.5 µM) was 0.0934 and the proliferation (5 µM) is -0.247.

In the case of `CCCC[C@@H](C=O)NC(=O)[C@H](CC(C)C)NC(=O)OCc1ccccc1` [Calpeptin], the proliferation (0.5 µM) was -0.319 and the proliferation (5 µM) was 0.152.

On to `CC(C)C[C@H](NC(=O)N[C@H](C(=O)N[C@@H](CCC(N)=O)C(=O)N[C@@H](C)C=O)[C@@H]1CCNC(=N)N1)C(=O)O` [Elastatinal], for which the proliferation (0.5 µM) is -0.455 and the proliferation (5 µM) is -0.0211.

On to `CN(C)CCCn1cc(C2=C(c3c[nH]c4ccccc34)C(=O)NC2=O)c2ccccc21`, for which the proliferation runs as follows: (0.5 µM) 2.64 (active); (5 µM) -0.932.

As to `CCOC(=O)C1=CN(Cc2ccccc2)C=C(C(=O)OCC)C1c1ccccc1`, the proliferation runs as follows: (0.5 µM) 0.415; (5 µM) 0.65.

For `O=c1c(-c2ccc(O)cc2)coc2cc(O)ccc12` [Daidzein], the proliferation is 0.207 (0.5 µM) and 1.72 (5 µM).

With `COc1cccc(-c2cc(=O)c3ccccc3o2)c1N`, the proliferation was 2.9 (active) (0.5 µM) and 2.39 (active) (5 µM).

With `O=C(O[C@@H]1Cc2c(O)cc(O)cc2O[C@@H]1c1cc(O)c(O)c(O)c1)c1cc(O)c(O)c(O)c1` [Epigallocatechin gallate], the proliferation runs as follows: (0.5 µM) 0.183; (5 µM) -0.177.

Take `CCC(C)[C@H](NS(=O)(=O)c1cccc2ccccc12)C(=O)N[C@H](C=O)Cc1c[nH]c2ccccc12` (stereo partly specified): the proliferation is, setting by setting: (0.5 µM) -0.192; (5 µM) -0.56.

Consider `CC(C)c1cnc(NC(=O)Cc2ccccc2)s1`, for which the proliferation (0.5 µM) was 0.304 and the proliferation (5 µM) is 0.142.

Take `O=C1Nc2ccc(I)cc2/C1=C/c1cc(Br)c(O)c(Br)c1`: the proliferation (0.5 µM) was -0.115 and the proliferation (5 µM) is -0.66.

Consider `CCOC(=O)c1ccc(OC(=O)CCCCCNC(=N)N)cc1` [Gabexate mesylate], for which the proliferation runs as follows: (0.5 µM) -0.301; (5 µM) 0.0316.

On to `O=C(O)CNC(=O)C(CS)Cc1ccccc1` (racemic) [DL-Thiorphan], for which the proliferation reads like this: (0.5 µM) 0.124; (5 µM) -0.0316.

For `C[C@H](CS)C(=O)N1CCC[C@H]1C(=O)O` [Captopril], the proliferation was -0.424 (0.5 µM) and -0.0768 (5 µM).

For the compound `Nc1nc2ncnc-2c[nH]1` [2-Aminopurine], the proliferation runs as follows: (0.5 µM) -0.301; (5 µM) -0.296.

For `CO[C@@H]1[C@H](OC(=O)/C=C/C=C/C=C/C=C/C(=O)O)CC[C@]2(CO2)[C@H]1[C@@]1(C)O[C@@H]1CC=C(C)C` [Fumagillin], the proliferation reads like this: (0.5 µM) -1.58; (5 µM) -0.343.
